Laboratory results reported in PubChem BioAssay AID1159580 (chemical genetic matrix, 2015).
Several values for one entry are separate records, joined by “and”; a condition that tells them apart may be missing. Identical values can stand only once. Hit rate of the full screen: of about 5,500 compounds, about 2,000 (36%) were called active. Not shown: some 18% with an inconclusive outcome. Rule as the data show it: active = normalized growth mostly below about 0.91 (no sharp cut-off); inconclusive = no clear call, values can overlap the other calls; inactive = mostly above about 0.92. The list shows a part of the results.

Assay: chemical genetic growth profiling, strain panel (AID 1159580);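 also: tested at 20 µM; growth read once vehicle control cultures reached saturation at 30 °C; 1 = growth at the plate median or of vehicle wells; lower values mean less growth of the strain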
Conditions: growth OD

In the case of `CNc1ccccc1C(=O)O`, the normalized growth (S. cerevisiae deletion strains, locus YBR021W, strain FUR4, stronger effect = lower value) is reported as 0.955 (inactive), the normalized growth (S. cerevisiae deletion strains, locus YBR229C, strain ROT2, stronger effect = lower value) is reported as 1 (inactive) and the normalized growth (S. cerevisiae deletion strains, locus YCL029C, strain bik1, stronger effect = lower value) is reported as 1.01 (inactive). For the same compound, the normalized growth (S. cerevisiae deletion strains, locus YDL035C, strain GPR1, stronger effect = lower value) was 1.02 (inactive), the normalized growth (S. cerevisiae deletion strains, locus YDL074C, strain BRE1, stronger effect = lower value) was 1.03 (inactive) and the normalized growth (S. cerevisiae deletion strains, locus YDL101C, strain DUN1, stronger effect = lower value) was 1.02 (inactive). The normalized growth (S. cerevisiae deletion strains, locus YDL185W, strain tfp1, stronger effect = lower value) was 1 (inactive), the normalized growth (S. cerevisiae deletion strains, locus YDL192W, strain arf1, stronger effect = lower value) was 0.996 (inactive) and the normalized growth (S. cerevisiae deletion strains, locus YDR101C, strain arx1, stronger effect = lower value) was 1 (inactive). The normalized growth (S. cerevisiae deletion strains, locus YDR150W, strain NUM1, stronger effect = lower value) was 0.997 (inactive), the normalized growth (S. cerevisiae deletion strains, locus YDR162C, strain NBP2, stronger effect = lower value) was 1.05 (inactive) and the normalized growth (S. cerevisiae deletion strains, locus YDR318W, strain mcm21, stronger effect = lower value) was 0.998 (inactive). For the same compound, the normalized growth (S. cerevisiae deletion strains, locus YDR388W, stronger effect = lower value) was 1 (inactive), the normalized growth (S. cerevisiae deletion strains, locus YDR502C, strain sam2, stronger effect = lower value) was 1.02 (inactive) and the normalized growth (S. cerevisiae deletion strains, locus YEL061C, strain CIN8, stronger effect = lower value) was 1 (inactive). The normalized growth (S. cerevisiae deletion strains, locus YER110C, stronger effect = lower value) was 1.02 (inactive), the normalized growth (S. cerevisiae deletion strains, locus YER155C, strain BEM2, stronger effect = lower value) was 0.973 (inactive) and the normalized growth (S. cerevisiae deletion strains, locus YER167W, strain BCK2, stronger effect = lower value) was 1 (inactive). The normalized growth (S. cerevisiae deletion strains, locus YGL078C, strain dbp3, stronger effect = lower value) was 0.981 (inactive), the normalized growth (S. cerevisiae deletion strains, locus YGL086W, strain mad1, stronger effect = lower value) was 0.989 (inactive) and the normalized growth (S. cerevisiae deletion strains, locus YGL248W, strain PDE1, stronger effect = lower value) was 1.03 (inactive). The normalized growth (S. cerevisiae deletion strains, locus YGR135W, strain pre9, stronger effect = lower value) was 1 (inactive), the normalized growth (S. cerevisiae deletion strains, locus YGR229C, strain SMI1, stronger effect = lower value) was 1 (inactive) and the normalized growth (S. cerevisiae deletion strains, locus YGR252W, strain gcn5, stronger effect = lower value) was 1.02 (inactive). The normalized growth (S. cerevisiae deletion strains, locus YHR030C, strain SLT2, stronger effect = lower value) was 1.01 (inactive) and 0.862 (inactive), the normalized growth (S. cerevisiae deletion strains, locus YHR079C, strain IRE1 (second series), stronger effect = lower value) was 0.986 (inactive) and the normalized growth (S. cerevisiae deletion strains, locus YHR079C, strain IRE1, stronger effect = lower value) was 0.873 (inactive). For the same compound, the normalized growth (S. cerevisiae deletion strains, locus YHR094C, strain hxt1, stronger effect = lower value) was 1 (inactive), the normalized growth (S. cerevisiae deletion strains, locus YHR129C, strain ARP1, stronger effect = lower value) was 1.01 (inactive) and the normalized growth (S. cerevisiae deletion strains, locus YHR200W, strain rpn10, stronger effect = lower value) was 1.01 (inactive). For the same compound, the normalized growth (S. cerevisiae deletion strains, locus YIL066C, strain RNR3, stronger effect = lower value) was 1.04 (inactive), the normalized growth (S. cerevisiae deletion strains, locus YIL073C, strain SPO22, stronger effect = lower value) was 1.09 (inactive) and the normalized growth (S. cerevisiae deletion strains, locus YIL125W, strain kgd1, stronger effect = lower value) was 0.969 (inactive). The normalized growth (S. cerevisiae deletion strains, locus YIR030C, strain dcg1, stronger effect = lower value) was 1.01 (inactive), the normalized growth (S. cerevisiae deletion strains, locus YJL095W, strain BCK1, stronger effect = lower value) was 1.05 (inactive) and 0.875 (active) and the normalized growth (S. cerevisiae deletion strains, locus YJL134W, strain LCB3, stronger effect = lower value) was 1 (inactive). For the same compound, the normalized growth (S. cerevisiae deletion strains, locus YJL168C, strain set2, stronger effect = lower value) was 0.996 (inactive), the normalized growth (S. cerevisiae deletion strains, locus YJL187C, strain SWE1 (second series), stronger effect = lower value) was 1.02 (inactive) and the normalized growth (S. cerevisiae deletion strains, locus YJR043C, strain POL32, stronger effect = lower value) was 1.01 (inactive). The normalized growth (S. cerevisiae deletion strains, locus YJR066W, strain TOR1, stronger effect = lower value) was 0.842 (inactive), the normalized growth (S. cerevisiae deletion strains, locus YKL009W, strain mrt4, stronger effect = lower value) was 0.972 (inactive) and the normalized growth (S. cerevisiae deletion strains, locus YKL068W, stronger effect = lower value) was 0.967 (inactive). The normalized growth (S. cerevisiae deletion strains, locus YKL085W, strain MDH1 (second series), stronger effect = lower value) was 0.985 (inactive), the normalized growth (S. cerevisiae deletion strains, locus YKL085W, strain MDH1, stronger effect = lower value) was 0.985 (inactive) and the normalized growth (S. cerevisiae deletion strains, locus YKR001C, strain vps1, stronger effect = lower value) was 1 (inactive). The normalized growth (S. cerevisiae deletion strains, locus YLR039C, strain RIC1, stronger effect = lower value) was 1.03 (inactive), the normalized growth (S. cerevisiae deletion strains, locus YLR058C, strain SHM2, stronger effect = lower value) was 1.02 (inactive) and the normalized growth (S. cerevisiae deletion strains, locus YLR102C, strain apc9, stronger effect = lower value) was 1 (inactive). The normalized growth (S. cerevisiae deletion strains, locus YLR113W, strain HOG1, stronger effect = lower value) was 0.78 (active), the normalized growth (S. cerevisiae deletion strains, locus YLR262C, strain YPT6, stronger effect = lower value) was 1.06 (inactive) and the normalized growth (S. cerevisiae deletion strains, locus YLR268W, strain sec22, stronger effect = lower value) was 0.993 (inactive). For the same compound, the normalized growth (S. cerevisiae deletion strains, locus YLR330W, strain CHS5, stronger effect = lower value) was 1.02 (inactive), the normalized growth (S. cerevisiae deletion strains, locus YLR342W, strain FKS1 (second series), stronger effect = lower value) was 1.02 (inactive) and the normalized growth (S. cerevisiae deletion strains, locus YLR371W, strain rom2, stronger effect = lower value) was 0.995 (inactive). For the same compound, the normalized growth (S. cerevisiae deletion strains, locus YLR418C, strain cdc73, stronger effect = lower value) was 1.08 (inactive), the normalized growth (S. cerevisiae deletion strains, locus YML016C, strain PPZ1, stronger effect = lower value) was 1.01 (inactive) and the normalized growth (S. cerevisiae deletion strains, locus YML032C, strain rad52, stronger effect = lower value) was 1.02 (inactive). The normalized growth (S. cerevisiae deletion strains, locus YML124C, strain tub3, stronger effect = lower value) was 1.01 (inactive), the normalized growth (S. cerevisiae deletion strains, locus YMR078C, strain ctf18, stronger effect = lower value) was 1 (inactive) and the normalized growth (S. cerevisiae deletion strains, locus YMR223W, strain ubp8, stronger effect = lower value) was 1.01 (inactive). The normalized growth (S. cerevisiae deletion strains, locus YMR263W, strain SAP30, stronger effect = lower value) was 1.02 (inactive), the normalized growth (S. cerevisiae deletion strains, locus YMR307W, strain GAS1, stronger effect = lower value) was 1.08 (inactive) and the normalized growth (S. cerevisiae deletion strains, locus YNL067W, strain RPL9B, stronger effect = lower value) was 1.01 (inactive). For the same compound, the normalized growth (S. cerevisiae deletion strains, locus YNL183C, strain NPR1, stronger effect = lower value) was 0.822 (active), the normalized growth (S. cerevisiae deletion strains, locus YNL233W, strain BNI4, stronger effect = lower value) was 1.02 (inactive) and the normalized growth (S. cerevisiae deletion strains, locus YNL250W, strain rad50, stronger effect = lower value) was 0.994 (inactive). The normalized growth (S. cerevisiae deletion strains, locus YNL271C, strain bni1, stronger effect = lower value) was 0.989 (inactive), the normalized growth (S. cerevisiae deletion strains, locus YNL298W, strain CLA4, stronger effect = lower value) was 1.01 (inactive) and the normalized growth (S. cerevisiae deletion strains, locus YNL307C, strain MCK1, stronger effect = lower value) was 0.993 (inactive). For the same compound, the normalized growth (S. cerevisiae deletion strains, locus YNR052C, strain pop2, stronger effect = lower value) was 1 (inactive), the normalized growth (S. cerevisiae deletion strains, locus YOL012C, strain htz1) was 1.68 (inactive) and the normalized growth (S. cerevisiae deletion strains, locus YOL147C, strain pex11, stronger effect = lower value) was 0.999 (inactive). The normalized growth (S. cerevisiae deletion strains, locus YOR061W, strain CKA2, stronger effect = lower value) was 1.01 (inactive), the normalized growth (S. cerevisiae deletion strains, locus YOR069W, strain VPS5, stronger effect = lower value) was 1.01 (inactive) and the normalized growth (S. cerevisiae deletion strains, locus YOR136W, strain idh2, stronger effect = lower value) was 1.01 (inactive). For the same compound, the normalized growth (S. cerevisiae deletion strains, locus YOR144C, strain elg1, stronger effect = lower value) was 0.994 (inactive), the normalized growth (S. cerevisiae deletion strains, locus YOR184W, strain ser1, stronger effect = lower value) was 1.01 (inactive) and the normalized growth (S. cerevisiae deletion strains, locus YOR231W, strain MKK1, stronger effect = lower value) was 0.884 (inactive). For the same compound, the normalized growth (S. cerevisiae deletion strains, locus YOR316C, strain cot1, stronger effect = lower value) was 1.01 (inactive), the normalized growth (S. cerevisiae deletion strains, locus YPL055C, strain LGE1, stronger effect = lower value) was 1.04 (inactive) and the normalized growth (S. cerevisiae deletion strains, locus YPL241C, strain CIN2, stronger effect = lower value) was 0.999 (inactive). The normalized growth (S. cerevisiae deletion strains, locus YPL256C, strain CLN2, stronger effect = lower value) was 0.838 (inactive), the normalized growth (S. cerevisiae deletion strains, locus YPR119W, strain clb2, stronger effect = lower value) was 0.995 (inactive) and the normalized growth (S. cerevisiae deletion strains, locus YPR141C, strain kar3, stronger effect = lower value) was 0.968 (inactive). For the same compound, the normalized growth (S. cerevisiae deletion strains, locus YPR163C, strain tif3, stronger effect = lower value) was 0.998 (inactive), the normalized growth (S. cerevisiae deletion strains, locus YPR167C, strain met16, stronger effect = lower value) was 1.02 (inactive) and the normalized growth (S. cerevisiae deletion strains, strain wtn01, stronger effect = lower value) was 1.01 (inactive). The normalized growth (S. cerevisiae strains, strain wild type, stronger effect = lower value) was 1.01 (inactive).
